Five compounds from PubChem BioAssay can be followed below.

Activity calls are given as the source filed them. Unless noted, no rule for the calls is given here.

The nature of assay [1]: anti-His antibody binders, primary screen, artefact control for SMM control protein annotation, biochemical, small-molecule microarray, 635 nm fluorescence (AID 1128).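 Also: score merges feature fluorescence with signal-to-noise for each printed compound spot.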 The conditions noted are these: anti-His Alexa647 antibody binding, higher = more signal.
Assay [2] relates to Human papillomavirus type 1a E7 protein (residues 1-88). The experiment in a line: HPV1a E7 small-molecule binders, primary screen, biochemical, small-molecule microarray, residues 1-88, 635 nm (AID 1129). The conditions noted are these: small-molecule microarray binding, fluorescence 635 nm; higher = more signal.
The target of assay [3] is Focal adhesion kinase 1 (Homo sapiens) (UniProt Q05397). The experiment in a line: small-molecule microarray binders of FAK, primary screen, biochemical, 635/667 nm fluorescence, BSA, DTT (AID 1130).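 Also: composite of spot emission at 667 nm and signal to noise over triplicate slides.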 The conditions noted are these: PTK2 binding, 635 nm fluorescence, higher = more signal.
Sequence of Focal adhesion kinase 1 (Homo sapiens) (Q05397 whole entry, looked up): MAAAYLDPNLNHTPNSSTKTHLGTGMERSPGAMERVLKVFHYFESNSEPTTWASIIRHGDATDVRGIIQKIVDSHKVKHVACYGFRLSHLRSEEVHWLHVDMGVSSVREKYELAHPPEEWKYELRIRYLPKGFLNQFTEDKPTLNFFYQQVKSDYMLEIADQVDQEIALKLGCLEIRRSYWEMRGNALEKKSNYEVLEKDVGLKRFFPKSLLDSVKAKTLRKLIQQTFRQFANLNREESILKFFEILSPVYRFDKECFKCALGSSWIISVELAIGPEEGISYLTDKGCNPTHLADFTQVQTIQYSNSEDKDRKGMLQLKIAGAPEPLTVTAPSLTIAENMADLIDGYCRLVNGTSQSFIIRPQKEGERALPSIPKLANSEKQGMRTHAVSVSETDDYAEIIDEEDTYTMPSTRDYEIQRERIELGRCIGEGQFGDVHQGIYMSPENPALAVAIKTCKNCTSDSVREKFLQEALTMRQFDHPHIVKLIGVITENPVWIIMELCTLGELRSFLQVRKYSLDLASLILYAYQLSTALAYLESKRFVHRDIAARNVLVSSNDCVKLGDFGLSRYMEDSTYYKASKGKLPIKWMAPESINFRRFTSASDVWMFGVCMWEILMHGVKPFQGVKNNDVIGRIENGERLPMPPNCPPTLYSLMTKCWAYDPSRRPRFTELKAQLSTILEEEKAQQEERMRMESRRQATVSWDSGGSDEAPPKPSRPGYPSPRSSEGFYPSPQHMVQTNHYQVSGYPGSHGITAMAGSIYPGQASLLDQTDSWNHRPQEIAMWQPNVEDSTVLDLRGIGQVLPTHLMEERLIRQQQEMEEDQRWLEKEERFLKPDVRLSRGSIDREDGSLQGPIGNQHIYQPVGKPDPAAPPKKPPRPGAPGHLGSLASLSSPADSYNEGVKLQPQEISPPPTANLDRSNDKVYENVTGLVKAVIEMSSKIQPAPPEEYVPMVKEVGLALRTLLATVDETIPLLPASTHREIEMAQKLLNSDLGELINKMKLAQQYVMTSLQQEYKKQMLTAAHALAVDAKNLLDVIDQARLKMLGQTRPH
Assay [4] deals with Fibrinogen (Alexa647-labelled). In words: fibrinogen binders on compound microarrays, profiling panel, artefact control for SMM control-protein annotation, biochemical, small-molecule microarray, 635/667 nm fluorescence (AID 1131).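 Also: z-score merges 667 nm fluorescence with per-spot signal-to-noise over triplicate slides.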 The conditions noted are these: fibrinogen-A647 binding fluorescence, higher = more signal.
Assay [5] addresses Follistatin (Homo sapiens) (UniProt P19883). The experiment in a line: follistatin binders on small-molecule microarrays, primary screen, biochemical, small-molecule microarray, 635/667 nm fluorescence (AID 1132). The conditions noted are these: FST binding, 635 nm fluorescence, higher = more signal.
Assay [6] addresses Fibroblast growth factor 2 (Homo sapiens) (UniProt P09038). The experiment in a line: FGF2 binders on small-molecule microarrays, primary screen, biochemical, small-molecule microarray, 635/667 nm fluorescence (AID 1133). The conditions noted are these: small-molecule microarray binding, FGF2, fluorescence 635/667; higher = more signal.
Assay [7] can be described thus: mitochondrial membrane potential change in A549 cells, profiling panel, cell-based, JC-1 fluorescence, basal, 24 h, 100 nL (AID 1138).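 Also: A549 lung adenocarcinoma cells under basal conditions with no added stimulus; test concentration not given here.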 The conditions noted are these: higher = more signal.
The next assay relates to Lefty1. In words: Lefty1 binders on small-molecule microarrays, primary screen, biochemical, small-molecule microarray, 635/667 nm fluorescence (AID 1139). The conditions noted are these: small-molecule microarray binding, fluorescence 635/667; higher = more signal.
For assay [8], the system named is wheat germ agglutinin (Triticum aestivum), Alexa647-labelled. The experiment in a line: wheat germ agglutinin binders on compound microarrays, profiling panel, artefact control for SMM control-protein annotation, biochemical, small-molecule microarray, 635/667 nm fluorescence (AID 1140).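 Also: score merges 667 nm feature emission with signal to noise over triplicate slides.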 The conditions noted are these: WGA-A647 binding, 635 nm fluorescence, higher = more signal.

Assay [9] concerns the target Luciferin 4-monooxygenase (Photinus pyralis) (UniProt P08659). The experiment in a line: firefly luciferase enzyme inhibitors, primary screen, biochemical, luminescence, purified enzyme, 2006 set (AID 1141).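 Also: cell-free assay with purified firefly luciferase at 100 ng per well in PBS; test concentration not given here.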 The conditions noted are these: SteadyGlo luminescence, 30 min, higher = more signal, called active from +8 up or from −8 down.
For assay [10], the system named is Wnt5a (protein binding on small-molecule microarray). In words: Wnt5a binders on small-molecule microarray, primary screen, biophysical, 635/667 nm fluorescence (AID 1142).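 Also: fluorescence read at 667 nm with signal to noise per printed feature.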 The conditions noted are these: 635 nm fluorescence, higher = more signal.
Assay [11] in a line: cell viability in Huh7 cells, primary screen, cytotoxicity control for HCV replication inhibitor project, CellTiter-Glo luminescence, basal, 48 h (AID 1143).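 Also: Huh7 hepatoma cells carrying a hepatitis C replication reporter with no stimulus; test concentration not given here.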 The conditions noted are these: Huh7 HCV replicon, higher = more signal, called active from +8 up or from −8 down. Background: ATP-based viability assays read luminescence as a measure of living cells.
Assay [12] can be described thus: P. aeruginosa biofilm formation inhibitors, primary screen, PAO1 strain, BacTiter-Glo luminescence, LB-PBS (AID 1144). The conditions noted are these: 12 h, higher = more signal.
Assay [13] can be described thus: CREB reporter modulators without forskolin, primary screen, cell-based, PC12, CRE-LacZ reporter, unstimulated (AID 1145). The conditions noted are these: no forskolin, luminescence, 4.5 h, higher = more signal, called active from +8 up or from −8 down.
Assay [14] is described as follows: CREB reporter modulators under forskolin, primary screen, cell-based, PC12, CRE-LacZ reporter, forskolin-stimulated (AID 1146).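 Also: PC12 cells with 6xCRE LacZ reporter stimulated by forskolin 10 µM; beta-galactosidase reporter signal reflecting CREB driven transcription.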 The conditions noted are these: luminescence, 4.5 h, higher = more signal, called active from +8 up or from −8 down.
Assay [15] deals with Streptavidin (Streptomyces avidinii) (UniProt P22629). The experiment in a line: streptavidin binders on small-molecule microarray, primary screen, artefact control for SMM compound annotation, biophysical, 635/667 nm fluorescence (AID 1147).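 Also: signal reflects streptavidin binding to arrayed compounds as a control protein.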 The conditions noted are these: streptavidin binding, higher = more signal.
Sequence of Streptavidin (Streptomyces avidinii) (P22629 whole entry, looked up): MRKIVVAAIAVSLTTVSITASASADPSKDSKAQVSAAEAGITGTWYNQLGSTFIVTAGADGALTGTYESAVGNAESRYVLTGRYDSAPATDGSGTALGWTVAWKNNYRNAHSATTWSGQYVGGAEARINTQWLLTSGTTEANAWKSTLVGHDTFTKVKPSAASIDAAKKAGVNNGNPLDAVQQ
Assay [16] in a line: small-molecule binders of probe aInhba, primary screen, biochemical, small-molecule microarray, 635/667 nm fluorescence (AID 1148).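 Also: score merges 667nm spot fluorescence with signal-to-noise for antibody binding to printed compounds.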 The conditions noted are these: higher = more signal.
For assay [17], the target named is Torsin-1A (Homo sapiens) (UniProt O14656). In words: torsin A binders from cell lysate, primary screen, small-molecule microarray, wild-type, 635/667 nm (AID 1149). The conditions noted are these: COS7 hTOR1A-WT lysate, 635 nm fluorescence, higher = more signal.
Sequence of Torsin-1A (Homo sapiens) (O14656 whole entry, looked up): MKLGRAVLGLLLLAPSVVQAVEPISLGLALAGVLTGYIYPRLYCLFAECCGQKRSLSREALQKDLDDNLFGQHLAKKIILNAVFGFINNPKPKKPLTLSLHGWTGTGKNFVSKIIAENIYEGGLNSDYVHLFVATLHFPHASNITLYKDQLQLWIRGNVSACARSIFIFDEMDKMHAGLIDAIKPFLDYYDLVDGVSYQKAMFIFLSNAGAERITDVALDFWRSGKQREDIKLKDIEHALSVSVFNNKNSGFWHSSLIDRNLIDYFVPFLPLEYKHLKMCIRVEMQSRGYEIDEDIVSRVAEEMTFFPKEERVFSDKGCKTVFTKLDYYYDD
Assay [18] has the same target. In words: small-molecule binders of mutant TOR1A in lysate, primary screen, cell lysate, small-molecule microarray, COS7 lysate, 635/667 nm fluorescence (AID 1150).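 Also: score pools 667 nm emission and signal to noise measuring lysate protein binding.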 The conditions noted are these: COS7 hTOR1A mutant lysate, 635 nm fluorescence, higher = more signal.
Assay [19] concerns Sonic hedgehog protein (Shh). The experiment in a line: small-molecule binders of Shh protein, primary screen, biochemical, small-molecule microarray, 635/667 nm fluorescence (AID 1151).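 Also: Shh protein binding to compounds spotted on small-molecule microarray slides; score combines spot fluorescence intensity with signal-to-noise across triplicate slides.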 The conditions noted are these: small-molecule microarray binding, 635 nm fluorescence; higher = more signal.

Sequence of Follistatin (Homo sapiens) (P19883 whole entry, looked up): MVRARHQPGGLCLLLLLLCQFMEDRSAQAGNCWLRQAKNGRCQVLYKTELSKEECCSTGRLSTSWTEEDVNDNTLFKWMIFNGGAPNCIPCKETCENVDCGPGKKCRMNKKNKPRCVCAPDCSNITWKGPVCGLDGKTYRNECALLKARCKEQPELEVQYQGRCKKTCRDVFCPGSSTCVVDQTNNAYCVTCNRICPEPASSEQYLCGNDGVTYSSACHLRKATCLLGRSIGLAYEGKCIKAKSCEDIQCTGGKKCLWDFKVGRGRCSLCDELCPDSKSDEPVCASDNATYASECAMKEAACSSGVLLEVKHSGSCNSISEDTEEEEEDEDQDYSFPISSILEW
Sequence of Fibroblast growth factor 2 (Homo sapiens) (P09038 whole entry, looked up): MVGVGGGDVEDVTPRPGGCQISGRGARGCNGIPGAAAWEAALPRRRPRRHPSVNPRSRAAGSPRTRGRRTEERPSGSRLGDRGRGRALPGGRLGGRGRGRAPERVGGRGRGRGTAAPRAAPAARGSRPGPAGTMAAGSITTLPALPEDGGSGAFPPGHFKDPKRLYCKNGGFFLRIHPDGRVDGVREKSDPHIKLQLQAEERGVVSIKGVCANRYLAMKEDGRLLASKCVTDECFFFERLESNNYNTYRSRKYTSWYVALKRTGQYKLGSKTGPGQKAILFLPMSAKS
Sequence of Luciferin 4-monooxygenase (Photinus pyralis) (P08659 whole entry, looked up): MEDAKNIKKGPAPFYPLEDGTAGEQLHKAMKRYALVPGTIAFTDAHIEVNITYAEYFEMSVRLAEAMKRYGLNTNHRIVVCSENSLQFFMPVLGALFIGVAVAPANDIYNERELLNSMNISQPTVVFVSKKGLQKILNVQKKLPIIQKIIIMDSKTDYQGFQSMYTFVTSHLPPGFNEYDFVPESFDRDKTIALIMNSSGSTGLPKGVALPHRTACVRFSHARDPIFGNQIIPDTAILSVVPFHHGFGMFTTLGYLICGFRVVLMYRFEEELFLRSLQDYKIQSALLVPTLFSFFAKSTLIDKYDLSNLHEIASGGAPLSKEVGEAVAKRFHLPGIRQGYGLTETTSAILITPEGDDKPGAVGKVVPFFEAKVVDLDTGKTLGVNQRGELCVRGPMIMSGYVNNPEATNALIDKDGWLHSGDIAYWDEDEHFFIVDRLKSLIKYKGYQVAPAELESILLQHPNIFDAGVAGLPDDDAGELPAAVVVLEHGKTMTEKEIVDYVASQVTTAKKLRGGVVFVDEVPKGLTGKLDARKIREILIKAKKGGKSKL

Regarding `C=C(/C(=C/C[C@@H](OC(C)=O)c1ccc(CO)o1)c1cnc2ccccc2c1)C(C)C`, the composite z-score in assay [1] was found to be 0.452; in assay [2], 1.23; in assay [3] it was 0.88; in assay [4] it was 0.594; in assay [5] it was 1.4; in [6], 1.9. The composite z-score in the assay on Lefty1 was 1.37; in assay [8] it was 0.463; in [10], 1.3; in assay [15], 0.17; in assay [16], -0.0448; in the assay with Torsin-1A (Homo sapiens) [17] it was 2.14. Besides, the composite z-score with Torsin-1A (Homo sapiens) [18] came to 0.619; in assay [19], 2.04. Also, the z-score in [7] was -0.527; in assay [9], -3.13 (inactive); in [11] it was -0.136 (inactive); in assay [12] it was -0.171 (inactive); in assay [13], 0.159 (inactive); in assay [14], -0.731 (inactive).

For `CCCC[C@@H]1C[C@H]1[C@@H](NC(=O)c1ccccc1)c1ccccc1`, the composite z-score is 1.47 in [1]; -0.23 in assay [2]; 0.202 in assay [3]; 0.244 in assay [4]; 0.671 in assay [5]; 0.085 in assay [6]. In addition, the composite z-score with Lefty1 was -0.235; in assay [8] it was 0.136; in [10] it was 0.209; in [15], 0.0499; in [16], 0.401; in the assay with Torsin-1A (Homo sapiens) [17], -0.477. Besides, the composite z-score in the assay with Torsin-1A (Homo sapiens) [18] is -0.0734; in assay [19], -0.412. Besides, the z-score in assay [7] was -1.03; in [9], 1.19 (inactive); in assay [11] it was -0.877 (inactive); in assay [12], 0.727 (inactive); in assay [13], 0.0041 (inactive); in assay [14], 0.79 (inactive).

For the compound `O=C1O[C@@H](c2ccccc2)[C@@H](c2ccccc2)N2[C@@H](c3ccc(O)cc3)[C@]3(C(=O)Nc4ccccc43)[C@@H](C(=O)N3CCCCCCC3)[C@H]12`, the composite z-score in assay [1] was determined as 2.96; in assay [2], 1.23; in assay [3] it was 1.22; in [4], 0.827; in assay [5], 1.43; in [6] it was 1.64. Also, the composite z-score in the assay on Lefty1 was 1.6; in assay [8], 1.46; in assay [10] it was 1.36; in [15], 2.93; in assay [16] it was 1.98; in the assay with Torsin-1A (Homo sapiens) [17] it was 1.91. Further, the composite z-score turned out to be 1.8 in the assay with Torsin-1A (Homo sapiens) [18] and 2.02 in assay [19]. Further, the z-score in [7] was 0.48; in [9], 1.04 (inactive); in [11], -2.61 (inactive); in assay [12], -0.279 (inactive); in assay [13], 0.0384 (inactive); in assay [14] it was 0.276 (inactive).

For `O=C1C2C=CC(C(O)c3cccc4ccccc34)N(n3cnnc3)C2C(=O)N1Cc1ccccc1` (stereo not given), the composite z-score in assay [1] was 0.968; in [2] it was -0.0247; in assay [3] it was 0.699; in assay [4], 0.798; in assay [5], 0.355; in assay [6], 0.406. Further, the composite z-score was determined as 0.302 in the assay on Lefty1; 0.872 in assay [8]; 1.24 in assay [10]; 0.225 in [15]; 1.28 in assay [16]; 0.104 with Torsin-1A (Homo sapiens) [17]. The figures for the composite z-score (with Torsin-1A (Homo sapiens) [18]; in assay [19]) were -0.0432 and 0.177, respectively. For the same compound, the z-score was -0.94 in assay [7]; 1.06 (inactive) in assay [9]; 0.251 (inactive) in assay [11]; 0.878 (inactive) in assay [12]; 0.425 (inactive) in assay [13]; 0.972 (inactive) in [14].

Take `C=CC[C@@]1(C(=O)OC)N=C(c2ccc(OCCCO)cc2)O[C@@H]1c1ccccc1CN=[N+]=[N-]`: the composite z-score in assay [1] is 0.78; in assay [2] it was 0.996; in assay [3], 0.242; in [4], 0.0758; in assay [5] it was 1.05; in assay [6] it was 0.0452. Moreover, the composite z-score was 0.543 in the assay with Lefty1; -0.0321 in [8]; 0.0122 in assay [10]; -0.233 in [15]; -0.212 in [16]; 0.0478 in the assay with Torsin-1A (Homo sapiens) [17]. Moreover, the composite z-score in the assay with Torsin-1A (Homo sapiens) [18] is -0.249; in assay [19], 0.838. In addition, the z-score is 0.00108 in assay [7]; 0.668 (inactive) in assay [9]; -4.22 (inactive) in [11]; -0.88 (inactive) in assay [12]; -1.03 (inactive) in [13]; -1.5 (inactive) in assay [14].
